Reference: PubChem BioAssay (Tox21)
Records with an inconclusive call do not appear. Calls of active or inactive are those of the source. Calls follow the shape of the dose curve; as a rule, active = well fitted curve in the direction sought with a large enough effect in the repeat runs; inconclusive = weak or mixed curves; inactive = no such curve, though single readings can be large; an effect the other way counts as inactive or inconclusive.

Assays:
[1] = qHTS RealTime-Glo MT Cell Viability Assay in HepG2 cells - 24 hour (AID 1224867); also: nearly all actives have a fitted effect of over 50% in size
Procedure, shortened: (§1)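 qHTS, HepG2, 600 cells/well, RealTime-Glo (NanoLuc + prosubstrate) added with cells; 5 h preincubation; DMSO compound addition; 37 C; luminescence at 0/8/16/24/32/40 h.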

[2] = qHTS RealTime-Glo MT Cell Viability Assay in HEK293 cells - 32 hour (AID 1224868); also: top concentration of the series differs between compounds; nearly all actives have a fitted effect of over 50% in size
Procedure, shortened: (§2)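 Assay medium contained NanoLuc luciferase plus cell-permeant prosubstrate, added with HEK293 cells at 600 cells/well. After 5 h at 37 C/5% CO2 compounds were added; plates stayed at 37 C for 40 h with serial luminescence reads.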

[3] = A CellTox Green Cytotoxicity Assay to monitor cytotoxicity in HEK293 cells - 0 hour (AID 1224869); also: nearly all actives have a fitted effect of over 50% in size
Procedure, shortened: (§3)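 Real-time, in one plate: 600 HEK293 cells/well with dead-cell DNA dye, pinned compound after 5 h, 37 C incubation over 40 h; viable cells give no appreciable fluorescence.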

[4] = qHTS RealTime-Glo MT Cell Viability Assay in HepG2 cells - 40 hour (AID 1224870); also: nearly all actives have a fitted effect of over 50% in size
Procedure, shortened: (§4)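 HepG2 cells (600/well) mixed with RealTime-Glo MT reagent, settled 5 h at 37 C/5% CO2 before compound addition. Nonlytic NanoLuc luminescence from viable-cell prosubstrate reduction read repeatedly during 40 h treatment at 37 C.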

[5] = A CellTox Green Cytotoxicity Assay to monitor cytotoxicity in HEK293 cells - 40 hour (AID 1224871); also: nearly all actives have a fitted effect of over 45% in size
Procedure, shortened: as §3

[6] = qHTS RealTime-Glo MT Cell Viability Assay in HEK293 cells - 16 hour (AID 1224872)
Procedure, shortened: as §2

[7] = qHTS RealTime-Glo MT Cell Viability Assay in HepG2 cells - 8 hour (AID 1224873); also: nearly all actives have a fitted effect of over 55% in size
Procedure, shortened: as §4

[8] = qHTS RealTime-Glo MT Cell Viability Assay in HEK293 cells - 40 hour (AID 1224874); details: RealTime-Glo luminescence; max response: active compounds read low; also: nearly all actives have a fitted effect of over 50% in size
Procedure, shortened: (§5)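 Kinetic, non-lysing viability readout. Seed HEK293 (600/well) with reagent, incubate 5 h at 37 C/5% CO2, pin 23 nL compound in DMSO, incubate at 37 C, read luminescence at 0, 8, 16, 24, 32, 40 h.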

[9] = A CellTox Green Cytotoxicity Assay to monitor cytotoxicity in HEK293 cells - 24 hour (AID 1224875); also: series mostly up to about 77 µM; nearly all actives have a fitted effect of over 45% in size
Procedure, shortened: as §3

[10] = A CellTox Green Cytotoxicity Assay to monitor cytotoxicity in HepG2 cells - 16 hour (AID 1224876); also: nearly all actives have a fitted effect of over 45% in size
Procedure, shortened: (§6)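 Cytotoxicity was tracked as dead-cell DNA fluorescence in HepG2 cells treated with test compounds at 37 C; each time-point value comes from one kinetic series spanning 0, 8, 16, 24, 32 and 40 h.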

[11] = qHTS RealTime-Glo MT Cell Viability Assay in HepG2 cells - 32 hour (AID 1224877); also: nearly all actives have a fitted effect of over 55% in size
Procedure, shortened: as §1

[12] = A CellTox Green Cytotoxicity Assay to monitor cytotoxicity in HepG2 cells - 24 hour (AID 1224878); also: nearly all actives have a fitted effect of over 45% in size
Procedure, shortened: as §6

[13] = A CellTox Green Cytotoxicity Assay to monitor cytotoxicity in HepG2 cells - 40 hour (AID 1224879); also: nearly all actives have a fitted effect of over 40% in size
Procedure, shortened: as §6

[14] = qHTS RealTime-Glo MT Cell Viability Assay in HEK293 cells - 0 hour (AID 1224880)
Procedure, shortened: as §5

[15] = A CellTox Green Cytotoxicity Assay to monitor cytotoxicity in HEK293 cells - 32 hour (AID 1224881); also: nearly all actives have a fitted effect of over 40% in size
Procedure, shortened: as §3

[16] = A CellTox Green Cytotoxicity Assay to monitor cytotoxicity in HepG2 cells - 0 hour (AID 1224882); also: nearly all actives have a fitted effect of over 35% in size
Procedure, shortened: as §6

[17] = A CellTox Green Cytotoxicity Assay to monitor cytotoxicity in HepG2 cells - 32 hour (AID 1224883); also: nearly all actives have a fitted effect of over 50% in size
Procedure, shortened: as §6

[18] = A CellTox Green Cytotoxicity Assay to monitor cytotoxicity in HEK293 cells - 8 hour (AID 1224884); also: nearly all actives have a fitted effect of over 35% in size
Procedure, shortened: as §3

[19] = qHTS RealTime-Glo MT Cell Viability Assay in HepG2 cells - 16 hour (AID 1224885); also: nearly all actives have a fitted effect of over 50% in size
Procedure, shortened: as §1

[20] = qHTS RealTime-Glo MT Cell Viability Assay in HEK293 cells - 24 hour (AID 1224886)
Procedure, shortened: as §2
% is scaled to controls: 0 for no effect and ±100 for the full control effect.

Cc1ccccc1N1CCN(CCc2nnc3n2CCCC3)CC1
inactive: outcome [1] | Potency [2] | Potency [3] | outcome [4] | Potency [5] | Potency [6] | outcome [7] | max response [8] -6.94% | Potency [9] | Potency [10] | outcome [11] | Potency [12] | Potency [13] | outcome [14] | Potency [15] | Potency [16] | Potency [17] | Potency [18] | outcome [19] | Potency [20]

CCCCCCCCCCCCC
inactive: outcome [1] | Potency [2] | Potency [3] | outcome [4] | Potency [5] | Potency [6] | outcome [7] | max response [8] 7.99% | Potency [9] | Potency [10] | outcome [11] | Potency [12] | Potency [13] | outcome [14] | Potency [15] | Potency [16] | Potency [17] | Potency [18] | outcome [19] | Potency [20]

CC(C)C(=O)Nc1cccc(C(F)(F)F)c1
inactive: outcome [1] | Potency [2] | Potency [3] | outcome [4] | Potency [5] | Potency [6] | outcome [7] | max response [8] -2.33% | Potency [9] | Potency [10] | outcome [11] | Potency [12] | Potency [13] | outcome [14] | Potency [15] | Potency [16] | Potency [17] | Potency [18] | outcome [19] | Potency [20]

C=CCCCCCCCCCCC
inactive: activity change, negative = cytotoxicity [1] 0.824% [at 6.97 µM] | activity change, negative = cytotoxic [2] 7.22% [at 6.97 µM] | cytotoxicity [3] 3.23% [at 6.97 µM] | activity change, negative = cytotoxic [4] -0.414% [at 6.97 µM] | cytotoxicity increase [5] 0.236% [at 6.97 µM] | activity change, negative = cytotoxicity [6] 6.31% [at 6.97 µM] | viability change, negative = cytotoxic [7] 1.47% [at 6.97 µM] | max response [8] 6.19% | activity change [9] -0.54% [at 6.97 µM, active compounds read high] | cytotoxicity increase [10] -0.067% [at 6.97 µM] | activity change, negative = cytotoxic [11] -0.401% [at 6.97 µM] | cytotoxicity [12] 0.49% [at 6.97 µM] | cytotoxicity increase [13] 1.74% [at 6.97 µM] | activity change, negative = cytotoxicity [14] 4.11% [at 6.97 µM] | cytotoxicity increase [15] -0.213% [at 6.97 µM] | cytotoxicity [16] 1.75% [at 6.97 µM] | cytotoxicity increase [17] 1.86% [at 6.97 µM] | cytotoxicity increase [18] 2.18% [at 6.97 µM] | activity change, negative = cytotoxic [19] -0.787% [at 6.97 µM] | activity change, negative = cytotoxicity [20] 4.16% [at 6.97 µM]

CC(=O)OC(C)c1ccccc1 (stereo not given)
inactive: outcome [1] | Potency [2] | Potency [3] | outcome [4] | Potency [5] | Potency [6] | outcome [7] | max response [8] 0.769% | Potency [9] | Potency [10] | outcome [11] | Potency [12] | Potency [13] | outcome [14] | Potency [15] | Potency [16] | Potency [17] | Potency [18] | outcome [19] | Potency [20]

CCN(CC)C(=O)C1CN2CCc3cc(OC)c(OC)cc3C2CC1OC(C)=O (stereo not given)
inactive: outcome [1] | Potency [2] | Potency [3] | outcome [4] | Potency [5] | Potency [6] | outcome [7] | max response [8] -4.78% | Potency [9] | Potency [10] | outcome [11] | Potency [12] | Potency [13] | outcome [14] | Potency [15] | Potency [16] | Potency [17] | Potency [18] | outcome [19] | Potency [20]

CCCCCC1Nc2cc(C(F)(F)F)c(S(N)(=O)=O)cc2S(=O)(=O)N1 (stereo not given)
inactive: outcome [1] | Potency [2] | Potency [3] | outcome [4] | Potency [5] | Potency [6] | outcome [7] | max response [8] -1.2% | Potency [9] | Potency [10] | outcome [11] | Potency [12] | Potency [13] | outcome [14] | Potency [15] | Potency [16] | Potency [17] | Potency [18] | outcome [19] | Potency [20]

CC(C)c1ccccc1O
inactive: outcome [1] | Potency [2] | Potency [3] | outcome [4] | Potency [5] | Potency [6] | outcome [7] | max response [8] 12.5% | Potency [9] | Potency [10] | outcome [11] | Potency [12] | Potency [13] | outcome [14] | Potency [15] | Potency [16] | Potency [17] | Potency [18] | outcome [19] | Potency [20]

CCC(=O)c1ccc(O)cc1
inactive: outcome [1] | Potency [2] | Potency [3] | outcome [4] | Potency [5] | Potency [6] | outcome [7] | max response [8] -7.06% | Potency [9] | Potency [10] | outcome [11] | Potency [12] | Potency [13] | outcome [14] | Potency [15] | Potency [16] | Potency [17] | Potency [18] | outcome [19] | Potency [20]

CCOC(=O)C(C)(C)C
inactive: outcome [1] | Potency [2] | Potency [3] | outcome [4] | Potency [5] | Potency [6] | outcome [7] | max response [8] -0.816% | Potency [9] | Potency [10] | outcome [11] | Potency [12] | Potency [13] | outcome [14] | Potency [15] | Potency [16] | Potency [17] | Potency [18] | outcome [19] | Potency [20]

Nc1ccc(C(=O)OCC(O)CO)cc1 (stereo not given)
inactive: outcome [1] | Potency [2] | Potency [3] | outcome [4] | Potency [5] | Potency [6] | outcome [7] | max response [8] 2.88% | Potency [9] | Potency [10] | outcome [11] | Potency [12] | Potency [13] | outcome [14] | Potency [15] | Potency [16] | Potency [17] | Potency [18] | outcome [19] | Potency [20]

Nc1ccc(/C=C/c2ccc(N)cc2S(=O)(=O)O)c(S(=O)(=O)O)c1
inactive: activity change, negative = cytotoxicity [1] 2.78% [at 0.29 µM] | activity change, negative = cytotoxic [2] 0.295% [at 0.29 µM] | cytotoxicity [3] 5.28% [at 0.29 µM] | activity change, negative = cytotoxic [4] 0.506% [at 0.29 µM] | cytotoxicity increase [5] -0.161% [at 0.29 µM] | activity change, negative = cytotoxicity [6] 2.56% [at 0.29 µM] | viability change, negative = cytotoxic [7] 5.84% [at 0.29 µM] | max response [8] 2.9% | activity change [9] 0.201% [at 0.29 µM, active compounds read high] | cytotoxicity increase [10] -10.5% [at 0.29 µM] | activity change, negative = cytotoxic [11] -0.0646% [at 0.29 µM] | cytotoxicity [12] -13.6% [at 0.29 µM] | cytotoxicity increase [13] -16.8% [at 0.29 µM] | activity change, negative = cytotoxicity [14] 3.48% [at 0.29 µM] | cytotoxicity increase [15] -0.592% [at 0.29 µM] | cytotoxicity [16] 1.07% [at 0.29 µM] | cytotoxicity increase [17] -15.7% [at 0.29 µM] | cytotoxicity increase [18] 0.921% [at 0.29 µM] | activity change, negative = cytotoxic [19] 4.55% [at 0.29 µM] | activity change, negative = cytotoxicity [20] 1.86% [at 0.29 µM]
